ClpP mod = qHTS Assay for Activators of ClpP | purified B. subtilis ClpP, FRET peptide cleavage, 20 min | ATP-dependent Clp protease proteolytic subunit (Bacillus subtilis (strain 168)), P80244 | Potency, µM (top dose mostly 57.5 µM), for the others: top-dose activity change, negative = active | 340,000 tested, 1.9% active; active means well fitted falling curve with a large enough effect; inconclusive means small, poorly fitted or top-dose-only effect; inactive means no such curve, though single readings can be large or run the other way; further: potency means the concentration at half of the fitted maximal effect; the source files actives as falling curves though it sought activators and does not explain the sign; nearly all actives have a fitted effect of over 65% in size
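Buffer: 100 mM Tris/HCl pH8, 100 mM KCl, 0.05% low protease BSA, 2.5% glycerol, 0.01% Tween-20. ClpP 10 microg/mL final; 20 min RT; delta FRET normalized to ADEP and DMSO controls.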
PKM2 act = activators of human pyruvate kinase M2; P14618; purified PKM2, Kinase-Glo ATP luminescence, activation; response scale: 0% is enzyme alone, no compound; Potency, µM (doses to about 57.5 µM), for inactives: top-dose activation, actives largely listed as activators; 260,000 tested, 0.34% active; AID 1631; further: potency means the concentration at half of the fitted maximal effect; on the % scale 0 is the no-effect control and ±100 the full control effect; nearly all actives have a fitted effect of over 55% in size
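hPK-M2, >95% pure; 0.1 mM ADP / 0.5 mM PEP final; imidazole pH7.2 buffer w/ 7 mM MgCl2, 50 mM KCl; 1 h RT; Kinase-Glo lum. Intermediate enzyme activity for dual inhibitor/activator qHTS.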
NPSR antag = antagonists of human neuropeptide S receptor cAMP signaling; Q6W5P4; CHO-NPSR cells, cAMP TR-FRET, antagonist mode; Potency, µM (titrated, usually from 38.3 µM), inactives show at the highest dose activity change, negative = inhibition, hits mostly inhibitors; 220,000 tested, 1% active; further: potency means the concentration at half of the fitted maximal effect; on the % scale 0 is the no-effect control and ±100 the full control effect; nearly all actives have a fitted effect of over 50% in size
IL2 activator = IL-2 activation | IL-2 activation reporter assay, cell-based qHTS; stimulated with anti-CD3/CD4/CD28 beads; in transgenic mouse T cells | 360,000 tested, 0.065% active | activation, % (series mostly up to about 46 µM); in the data active means activation above about 50%; inconclusive means mostly about 30% to 49%; further: 0% is about no effect
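First, unstimulated transgenic mouse T cells were exposed to compound for 60 min. Next, anti-CD3/anti-CD4-coated beads with anti-CD28 were added. Finally, after 18 h at 37 degrees C, EGFP and DsRed were imaged.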
* hit, by the source's call; u = inconclusive; x = no result shown; [ ] = dose if it differs, or a comment. Shown are actives, neighbours in structure and some others; about 2% of the full set was active somewhere. Unless noted, the call rests on the fitted dose curve; in most records, active means well fitted curve in the direction sought with a large enough effect; inconclusive means small, poorly fitted or top-dose-only effect, or another doubt; inactive means no such curve, though single readings can be large; an effect the other way counts as inactive or inconclusive.

SMILES	ClpP mod	PKM2 act	NPSR antag	IL2 activator
CC(C(=O)Nc1ncc2c(n1)CC(C)(C)CC2=O)N1C(=O)c2ccccc2C1=O (stereo not drawn)	28.2µM*	-2.3%	-1.1%[46.1 µM]	-0.8
CCCCn1c(N)c(N(CC(C)C)C(=O)COC(=O)c2ccccc2NCCO)c(=O)[nH]c1=O	15.8µM*	x	x	-0.3
CCOC(=O)/C(=C\c1ccc(Cl)cc1)c1nc2sc(C)c(C)c2c(=O)[nH]1	-1.9%	10.3%	7.94µM*	-3.1
CCOC(=O)C1(C)CCN1C(=O)c1cccnc1Oc1ccccc1 (stereo not drawn)	-0.8%	x	x	2.3
Cc1cc(=O)oc2cc(OCC(=O)NCCN3CCOCC3)ccc12	x	x	x	-1.6
Cc1cc(OCC(=O)Nc2cccc(S(=O)(=O)NC3=NCCCCC3)c2)ccc1Cl	-0.5%	-3.2%	6.7%	-1.4
N#Cc1c(C(F)(F)F)cc(-c2ccccc2Cl)[nH]c1=O	3.55µM*	-11.1%	-4.7%[46.1 µM]	1.3
CNCc1c(OCc2ccc(F)cc2)ccc2ccccc12	x	4.5%	-5.9%	-1.1
CCOc1ccc(Nc2nc3c(S(=O)(=O)c4ccc(C(C)C)cc4)nnn3c3ccsc23)cc1	-2.0%	x	x	x
CCCCC1=CC2=C(c3ccco3)C(=O)C(C)(OC(=O)c3ccc(OC)cc3)C(=O)C2=CN1CCCOC(C)C (stereo not drawn)	0.6%	21.3%[11.5 µM]	-39.3%	-0.5
c1ccc(-c2cc(-c3nc4ccccc4[nH]3)c3ccccc3n2)cc1	17.8µM*	0.5%	-16.7%	-1.4
Cc1c(C(=O)N2CCC2)oc2c(F)cccc12	12.6µM*	x	x	1.0
COc1ccc(-c2cc(-c3ccccc3)c(C#N)c(=S)[nH]2)cc1	-1.1%	-1.0%	12.6µM*	1.3
CCCCCCCCOc1ccc(C2OC34CCCCC3C(C#N)(C#N)C2(C#N)C(=N)O4)cc1 (stereo not drawn)	20µM*	1.1%	-18.5%[46.1 µM]	5.0
O=C(CSc1ccccc1)N1CCN(S(=O)(=O)c2cccs2)CC1	-2.6%	1.12µM*	x	0.4
CCCCn1c(N)c(N(C)C(=O)c2c(C)nn(-c3ccccc3)c2C)c(=O)[nH]c1=O	-5.3%	x	x	-0.7
N#Cc1nc(-c2ccccc2)oc1NCc1ccco1	4.8%	2.8%	-2.7%[46.1 µM]	-2.3
COc1cc(C=CC(=O)OCC=Cc2ccc3c(c2)OCO3)cc(OC)c1OC	28.2µM*	x	x	-3.3
Fc1ccccc1NC(=S)Nc1ccc(Br)cc1	0.1%	4.4%	7.3%[46.1 µM]	-0.8
CCOc1ccccc1NC(=O)c1nn(C)c2c1CSc1ccccc1-2	-3.5%	x	x	x
Cc1nnc(SCC(=O)NC2CCCCC2)[nH]c1=O	x	x	x	0.2
O=C(COc1ccc(Cl)cc1)Nc1ccc(Cc2ccncc2)cc1	7.08µM*	-0.4%	-36.4%	0.0
CN(C)CCCNc1oc(-c2ccc(Cl)cc2)nc1C#N	6.4%	-15.8%	9.2%[46.1 µM]	0.8
CCOC(=O)c1ccc(-c2ccc(/C=C(\C#N)C(=O)Nc3cccc(C)c3)o2)cc1	3.2%	x	x	x
Cc1ccc(NC(=O)Cn2c(/C=C/c3ccccc3)nc3ccccc32)cc1C	28.2µM*	-15.3%	-18.0%[46.1 µM]	-2.8
SMILES	ClpP mod	PKM2 act	NPSR antag	IL2 activator
CC(=O)N1c2ccc3ccccc3c2C(C)CC12CCCCC2 (stereo not drawn)	-7.6%	0.3%	-27.7%[46.1 µM]	0.8
COc1ccc2c(c1)c(=O)oc1cc(OCC(=O)N3CCC(C)CC3)ccc12	17.8µM*	-14.9%	-23.7%[46.1 µM]	-1.8
CC(=O)Oc1ccc(S(=O)(=O)c2ccc(OC(C)=O)cc2)cc1	u	14.1µM*	0.7%	4.3
CCOc1ccccc1OCCCC(=O)N(CC)CC(=O)Nc1ccc(NC(C)=O)cc1	2.1%	x	x	0.5
COc1ccc(-c2nnc(N(C)C(=O)C3CCCO3)s2)cc1 (stereo not drawn)	-3.9%	2.8%	-6.2%	-0.1
COc1ccc(-c2nn(-c3ccccc3)cc2CNC(C)Cn2cncn2)c(F)c1 (stereo not drawn)	-2.7%	0.1%	4.3%	0.1
CN1CC[n+]2cnc3ccccc3c21	28.2µM*	-19.9%	-8.2%[46.1 µM]	2.0
O=C(/C=C1\NC2(CCCC2)Cc2ccccc21)C(=O)N/N=C/c1ccc(O)c(O)c1	-3.2%	-1.1%	12.6µM*	-0.3
CC1CN(C(=S)Nc2ccc(SC(F)F)cc2)CC(C)O1 (stereo not drawn)	x	-4.3%	x	-1.9
COCCCNc1nc2ccccc2nc1NS(=O)(=O)c1ccc(C)cc1	3.4%	4.3%	-16.8%	-1.1
Nc1c2c(nc3ccccc13)N(c1ccccc1)CC2	15.8µM*	-7.2%	-6.3%[46.1 µM]	-0.1
Cc1ccc(CN(C)C(=O)C2CCC(=O)N(CC3CCCCC3)C2)o1 (stereo not drawn)	0.4%	1.8%	x	-0.3
O=C(CCS(=O)(=O)c1nc(-c2cccs2)cc(C(F)(F)F)n1)Nc1ccc(Br)cc1	31.6µM*	x	x	x
COc1ccc(-c2[nH]c(-c3ccc(O)cc3)nc2-c2ccccc2)cc1	7.94µM*	x	x	x
CCOc1ccc2oc(C(=O)OCC(=O)NCC3CCCO3)c(C)c2c1 (stereo not drawn)	-0.5%	x	x	0.5
CN(C(=O)c1cc([N+](=O)[O-])ccc1NCc1cccnc1)c1ccccc1	1.5%	-1.4%	x	-3.1
CCOC(=O)c1c(NC(=O)CC2Sc3ccc(C(F)(F)F)cc3NC2=O)sc(C)c1C (stereo not drawn)	1.6%	0.8%	-4.6%	1.3
O=C(Nc1ccncc1)c1ccc2c(c1)C(=O)N(C1CCCCC1)C2=O	0.9%	-4.5%	-13.1%[46.1 µM]	-4.0
COc1ccc2c(c1)c(=O)oc1cc(OCC(=O)N3CCc4ccccc4C3)ccc12	4.47µM*	11.1%	-16.9%[46.1 µM]	-1.6
CCN(CC)S(=O)(=O)c1cc(NC(=O)CSc2nc3c(cc2C#N)C(=O)CC(C)(C)C3)ccc1C	-1.5%	1.3%	-53.9%	-1.7
Cc1ccc(NC(=O)CC2SC(=O)N(c3ccccc3)C2=O)cc1 (stereo not drawn)	28.2µM*	-3.4%	u	-1.0
CCc1[nH]c(=O)c(C#N)c2c1COC(C)(C)C2	25.1µM*	1.1%	-0.6%[46.1 µM]	-2.5
Cc1ccccc1/C=C(\C#N)c1nc(-c2ccc(Cl)cc2)cs1	-3.1%	x	x	x
Cc1ccc(CN2CCNC(=O)C2CC(=O)NCc2cc(C)n(C)n2)cc1 (stereo not drawn)	31.6µM*	2.8%	x	-2.8
Cc1cccc(NS(=O)(=O)c2ccc3c(c2)CCC(=O)N3)c1	x	3.98µM*	x	-0.1
CCCCCCc1c(O)c2ccccc2[nH]c1=O	25.1µM*	1.1%	-5.7%[46.1 µM]	-1.0
Cc1ccc(NC(=O)C2CCN(S(C)(=O)=O)CC2)cc1	1.7%	-2.5%	-5.1%[46.1 µM]	-0.3
CC(C)CC(=O)Nc1c(C(=O)N2CCN(c3ccccc3)CC2)oc2ccccc12	-0.3%	x	x	x
CCCOc1ccc(-c2nc(N3CCC(C)CC3)c3ccccc3n2)cc1	20µM*	x	x	x
COc1ccc(CNC(=O)Nc2cccs2)cc1OC	-1.3%	17.8µM*	-9.0%[46.1 µM]	-0.1

Assay outcomes deposited in PubChem by National Center for Advancing Translational Sciences (NCATS).
